Test results taken from PubChem BioAssay AID1499 (Sanford-Burnham Center for Chemical Genomics, 2009).
Hit rate of the full screen: of about 93,000 compounds, about 65 (0.07%) were called active. This is one part of a sample in which actives are shown more often than they occur.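 The calls were made as follows: active = 10 µM primary screen giving 50% or more activity, confirmed by 40% or more on retest at that dose; inactive = the rest.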

Target: Integrin beta-2 (Homo sapiens) + Integrin alpha-M (Homo sapiens) (UniProt P05107+P11215)
Sequence (P05107 whole entry, looked up, other chains not shown): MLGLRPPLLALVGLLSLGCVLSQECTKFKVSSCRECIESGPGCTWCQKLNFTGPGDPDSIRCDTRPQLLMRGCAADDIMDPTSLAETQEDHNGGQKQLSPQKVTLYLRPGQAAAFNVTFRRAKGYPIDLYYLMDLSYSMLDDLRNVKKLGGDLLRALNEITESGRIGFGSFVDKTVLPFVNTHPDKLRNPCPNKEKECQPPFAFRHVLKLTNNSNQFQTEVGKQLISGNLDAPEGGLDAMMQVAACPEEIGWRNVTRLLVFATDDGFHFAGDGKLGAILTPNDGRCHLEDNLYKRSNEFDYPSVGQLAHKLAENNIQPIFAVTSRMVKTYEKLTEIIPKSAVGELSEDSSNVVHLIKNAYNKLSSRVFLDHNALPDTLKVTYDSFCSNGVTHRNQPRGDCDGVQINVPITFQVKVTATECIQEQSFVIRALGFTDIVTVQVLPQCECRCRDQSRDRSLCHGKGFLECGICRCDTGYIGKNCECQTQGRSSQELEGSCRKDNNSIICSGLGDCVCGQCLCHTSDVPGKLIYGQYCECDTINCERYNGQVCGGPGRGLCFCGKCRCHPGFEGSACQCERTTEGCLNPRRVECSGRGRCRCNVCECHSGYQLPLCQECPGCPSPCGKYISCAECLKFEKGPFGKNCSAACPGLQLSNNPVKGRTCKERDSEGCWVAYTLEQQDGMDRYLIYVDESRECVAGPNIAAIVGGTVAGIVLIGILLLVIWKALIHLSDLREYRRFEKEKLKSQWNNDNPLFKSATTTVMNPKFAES
Experiment: agonists of integrin CD11b/CD18-fibrinogen binding – K562 cells, luminescence, primary screen (AID 1499)
Conditions: K562 CD11b/CD18 adhesion to fibrinogen, ATPlite luminescence; at 10 µM; stronger effect = higher value

activation, inactive:
COc1cc(Cl)c(C)cc1NC(=O)COC(=O)c1cc(SC)ccc1Cl 0.1%
CCN(CC)c1ccc([N+](=O)[O-])cc1C(=O)O -7%
Fc1ccccc1CNC(=S)Nc1ccc(Cl)cc1 -7.2%
Cc1nnc(SCC(=O)N2CCOCC2)[nH]c1=O -6.4%
CSCCC(NC(=O)c1cc([N+](=O)[O-])cc([N+](=O)[O-])c1)c1nc2ccccc2[nH]1 (configuration not stated) 22%
CCCN(CCC)c1c([N+](=O)[O-])c(=O)oc2ccccc12 2.9%
N#CC1(NC(=O)COc2ccc3oc4ccccc4c3c2)CCCCC1 10.2%
O=C(NC(=S)Nc1ccc(NC(=O)c2cccs2)cc1)c1ccc([N+](=O)[O-])cc1 55.8%
CCCN1CNC(=S)N(CCc2ccccc2)C1 5.1%
CCN(C(=O)COC(=O)c1c(NC(C)=O)sc(C)c1C)C1CCS(=O)(=O)C1 (configuration not stated) 0.3%
COC(=O)N/N=C/c1ccc(-c2ccc(Cl)c(Cl)c2)o1 -1.3%
Cc1ccc(S(=O)(=O)N2CCN(CC(=O)N/N=C/c3cc([N+](=O)[O-])ccc3Cl)CC2)cc1 -2.8%
C/C(=N\NC(=O)CCn1nc(C)cc1C)C(C)(C)C 2.8%
COc1ccc(C2c3c(C)nn(-c4ccccc4)c3NC(=O)N2c2ccccc2)cc1 (configuration not stated) -1.5%
OC(COCC1COc2ccccc2O1)CN1CCN(c2ccc(F)cc2)CC1 (configuration not stated) 4.1%
O=C(Nc1ccccc1Cl)c1ccccc1S(=O)(=O)c1ccccc1[N+](=O)[O-] 1%
COc1cc2c3c(c1)/C(=C1/SC(=S)NC1=O)C(=O)N3C(C)(C)C=C2C -7.7%
COc1cc(OC)c(C(=O)Nc2ccccc2-c2ccccc2)cc1OC 6.2%
O=C(COC(=O)CSc1nnc(-c2ccc(Cl)cc2)o1)Nc1cc(Cl)cc(Cl)c1 25.1%
Cc1cccc(-n2c(C)cc(/C=N/NC(N)=S)c2C)c1 -1.9%
COc1ccc(C2Nc3ccccc3C(=O)N2c2ccc(F)cc2)cc1Cn1nnc2ccccc21 (configuration not stated) -1.9%
Cc1ccc(OCC(=O)Nc2ccccc2Sc2ccc(Cl)cc2)c([N+](=O)[O-])n1 -1%
